Reference: PubChem BioAssay (NCI)
About 79,000 compounds went through this panel and 15% of them were active in at least one assay; those are over-represented in the sample as a whole. Active and inactive are the calls of the source. Rule as the data show it: active = growth inhibition above about 70%; inactive = the rest.

Tests used:
[1] = NCI Yeast Anticancer Drug Screen. Data for the rad52 strain (AID 147);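 also: 0% = growth of vehicle-treated control cultures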; details: S. cerevisiae rad52 mutant growth inhibition, active compounds read high
How it was run: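 Screen used a yeast mutant impaired in DNA repair. After compound exposure, growth was measured. Values reflect inhibition compared with vehicle-treated cells.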

[2] = NCI Yeast Anticancer Drug Screen. Data for the wt1 strain (AID 149);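 also: 0% = growth of vehicle-treated wt1 cultures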; details: S. cerevisiae wt1 strain (SPY 50644) growth inhibition, active compounds read high
How it was run: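 wt1 yeast, compound-treated; % growth inhibition vs vehicle control.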

[3] = NCI Yeast Anticancer Drug Screen. Data for the rad50EPP+ strain (AID 151);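 also: 0% = growth of vehicle-treated control cultures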; details: S. cerevisiae rad50 mutant strain, active compounds read high
How it was run: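 Exposing the rad50EPP+ strain to each compound, growth was compared with vehicle-only cultures to give inhibition.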

[4] = NCI Yeast Anticancer Drug Screen. Data for the rad50 strain (AID 155);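 also: 0% = growth of vehicle-only cultures of the same strain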; details: S. cerevisiae rad50 strain growth inhibition, active compounds read high
How it was run: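 Genetically altered yeast (DNA repair pathway); compound treatment; growth inhibition vs vehicle ctrl.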

[5] = NCI Yeast Anticancer Drug Screen. Data for the mec2-1 strain (AID 157); details: S. cerevisiae mec2-1 strain, active compounds read high
How it was run: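 Readout is yeast growth inhibition, normalised to vehicle-treated controls, in the mec2-1 strain exposed to compound.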

[6] = NCI Yeast Anticancer Drug Screen. Data for the rad14 strain (AID 159);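 also: 0% = growth of vehicle-treated control cultures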; details: S. cerevisiae rad14 strain growth inhibition, active compounds read high
How it was run: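 Test compounds were applied to a repair-deficient yeast strain. Its growth was then compared with that of cultures given vehicle alone, and inhibition was expressed relative to those controls.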

[7] = NCI Yeast Anticancer Drug Screen. Data for the sgs1 mgt1 strain (AID 161);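 also: 0% = growth of cultures given vehicle only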; details: S. cerevisiae sgs1 mgt1 strain, active compounds read high
How it was run: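 Compounds are added to genetically altered yeast, and growth is compared with cultures given vehicle alone to give percent inhibition.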

[8] = NCI Yeast Anticancer Drug Screen. Data for the CLN2oe strain (AID 163);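 also: 0% = growth of vehicle-only control cultures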; details: S. cerevisiae CLN2oe strain, active compounds read high
How it was run: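 Values reflect how much compound exposure reduced yeast growth, referenced to vehicle-exposed cells. Assay organism is a strain with a defined genetic change affecting cell-cycle control.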

[9] = NCI Yeast Anticancer Drug Screen. Data for the cln2 rad14 strain (AID 165);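 also: 0% = growth equal to vehicle treated cultures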; details: S. cerevisiae cln2 rad14 strain, active compounds read high
How it was run: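 Relative to vehicle controls, growth inhibition of compound-treated cln2 rad14 yeast was recorded.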

[10] = NCI Yeast Anticancer Drug Screen. Data for the bub3 strain (AID 167); details: S. cerevisiae bub3 mutant strain, active compounds read high
How it was run: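 Yeast carrying a defined mutation is treated with each compound, and growth is compared with that of vehicle-exposed cells to give inhibition.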

[11] = NCI Yeast Anticancer Drug Screen. Data for the wt2 strain (AID 169);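 also: 0% = growth of vehicle-treated yeast cultures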; details: S. cerevisiae wt2 strain growth inhibition, active compounds read high
How it was run: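 Values express reduction in yeast growth under compound treatment, referenced to vehicle-treated cells.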

[12] = NCI Yeast Anticancer Drug Screen. Data for the mlh1 strain (AID 171);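 also: 0% = growth of vehicle-treated control cultures of the same strain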; details: S. cerevisiae mlh1 strain growth inhibition, active compounds read high
How it was run: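 Steps: expose the defined-mutant yeast strain to compound; expose a parallel culture to vehicle; measure growth; express compound effect as inhibition relative to the vehicle culture.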

[13] = NCI Yeast Anticancer Drug Screen. Data for the sgs1 strain (AID 173);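 also: 0% = growth of vehicle-only control cultures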; details: S. cerevisiae sgs1 mutant, active compounds read high
How it was run: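 Treat defined-mutant yeast with compound; measure growth; calculate inhibition relative to vehicle-treated cells.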

[14] = NCI Yeast Anticancer Drug Screen. Data for the mlh1 rad18 strain (AID 175); details: S. cerevisiae mlh1 rad18 strain growth inhibition, active compounds read high
How it was run: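 Test agents were incubated with a yeast strain of defined genotype (DNA damage repair defect). Inhibition of growth was derived by comparison with vehicle-exposed cultures.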

[15] = NCI Yeast Anticancer Drug Screen. Data for the rad18 strain (AID 177); details: S. cerevisiae rad18 mutant growth inhibition, active compounds read high
How it was run: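 A genetically defined yeast mutant impaired in DNA damage repair was treated with test compounds, then its growth was measured against cultures receiving vehicle alone.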

[16] = at 5.0 µM (retest, dose inferred, filed as 0.5)
[17] = at 50.0 µM (retest, dose inferred, filed as 5.0)

Measured: growth inhibition

Oc1ccc(SCc2ccc(NCc3ccccc3)cc2)cc1
active: [1]; at 100.0 µM 89% | [2]; at 100.0 µM 91% | [4]; [17] 94% | [4]; at 100.0 µM 87% | [5]; at 50.0 µM 87.1% | [5]; at 100.0 µM 89% | [6]; at 100.0 µM 89% | [7]; at 50.0 µM 77.7% | [8]; at 100.0 µM 90% | [10]; at 50.0 µM 87.3% | [10]; at 100.0 µM 90% | [11]; at 100.0 µM 91% | [12]; at 100.0 µM 86% | [13]; at 100.0 µM 87% | [14]; [17] 75% | [14]; at 50.0 µM 79.8% | [15]; at 100.0 µM 91%
inactive: [1]; at 1.2 µM -4% | [1]; at 3.7 µM -27% | [1]; at 11.0 µM -26% | [1]; at 33.0 µM 19% | [2]; at 1.2 µM -32% | [2]; at 3.7 µM -35% | [2]; at 11.0 µM -52% | [2]; at 33.0 µM -4% | [3]; at 1.2 µM -10% | [3]; at 3.7 µM -22% | [3]; at 11.0 µM -17% | [3]; at 33.0 µM 0% | [3]; at 100.0 µM 6% | [4]; at 1.2 µM 0% | [4]; at 3.7 µM -13% | [4]; [16] 22% | [4]; at 11.0 µM -11% | [4]; at 33.0 µM 23% | [4]; at 50.0 µM 66.8% | [5]; at 1.2 µM -7% | [5]; at 3.7 µM 1% | [5]; [16] 12% | [5]; at 11.0 µM -13% | [5]; at 33.0 µM 20% | [5]; [17] 55% | [6]; at 1.2 µM -30% | [6]; at 3.7 µM -44% | [6]; at 11.0 µM -31% | [6]; at 33.0 µM 29% | [7]; [16] 42% | [7]; [17] 63% | [8]; at 1.2 µM 12% | [8]; at 3.7 µM 13% | [8]; at 11.0 µM 13% | [8]; at 33.0 µM 40% | [9]; [16] 38% | [9]; [17] 56% | [9]; at 50.0 µM 49.4% | [10]; at 1.2 µM 20% | [10]; at 3.7 µM 14% | [10]; [16] 53% | [10]; at 11.0 µM 11% | [10]; at 33.0 µM 60% | [10]; [17] 50% | [11]; at 1.2 µM -16% | [11]; at 3.7 µM -46% | [11]; at 11.0 µM -33% | [11]; at 33.0 µM 9% | [12]; at 1.2 µM -8% | [12]; at 3.7 µM -25% | [12]; at 11.0 µM -14% | [12]; at 33.0 µM 18% | [13]; at 1.2 µM -33% | [13]; at 3.7 µM -63% | [13]; at 11.0 µM -41% | [13]; at 33.0 µM 26% | [14]; [16] 19% | [15]; at 1.2 µM 22% | [15]; at 3.7 µM 7% | [15]; at 11.0 µM 12% | [15]; at 33.0 µM 32%
